Screening results as filed in PubChem BioAssay.
Mito fusion yeast = mitochondrial division inhibition or fusion activation. 320,000 tested, 0.23% active. AID 485298. Potency, µM (titrated, usually from 46.1 µM), without a hit: top-dose growth rescue (activation), usual class: activators. S. cerevisiae fusion-defective mutant growth rescue, CellTiterGlo 48 h; note: % of control where 0% means no effect; nearly all actives have a fitted effect of over 45% in size
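Luminescent cell viability in 1536-well qHTS format served as the measure of rescued growth in ts fusion-mutant S. cerevisiae cultured on non-fermentable YPEG for 48 hours at 37C.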
aSyn rescue = rescues yeast growth from alpha-synuclein toxicity | Yeast expressing alpha-synuclein, growth rescue, BacTiter-Glo, 24 h | 370,000 tested, 0.14% active | Potency, µM (highest dose often 46.1 µM), without a hit: at the highest dose growth rescue (activation), usual class: activators; note: % of control where 0% means no effect; nearly all actives have a fitted effect of over 65% in size
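Galactose-induced alpha-syn yeast (OD600=0.02, raffinose-pregrown) + pinned cpd, 24 hr, 30 deg C; growth by BacTiter-Glo luminescence. Growth restoration scores as activation.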
A-T KAP1 phos = potential ataxia-telangiectasia treatments restoring KAP-1 phosphorylation; 320,000 tested, 0.19% active; F2112 A-T fibroblasts, KAP-1 phosphorylation AlphaLISA; neocarzinostatin DNA damage 30 min before lysis; Potency, µM (series often up to 57.5 µM), inactives show top-dose activation, usual class: activators; note: % of control where 0% means no effect; nearly all actives have a fitted effect of over 45% in size
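ATM-like activity read as KAP-1 phosphorylation via AlphaLISA donor/acceptor antibody pairs after lysis and 6 hr at 25C. Cells were ATM-null patient fibroblasts (F2112, hTERT), dosed 60 min, then exposed to the DSB inducer NCS for 30 min.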
FUS suppressor = rescues growth of FUS-expressing yeast. Potency, µM (doses to about 76.6 µM), most hits filed as activators. S. cerevisiae FUS-expressing, growth rescue, OD600, 24 h. 390,000 tested, 0.24% active. AID 1347120;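 note: plate controls were DMSO vehicle for no effect and reference control for full effect; nearly all actives have a fitted effect of over 55% in size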
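Restored growth of FUS-toxic S. cerevisiae, read as 600 nm absorbance after 24 h at 30C in galactose medium (starting OD 0.005). Controls CP55940 and DMSO.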
Abeta rescue = A-beta toxicity reversal in yeast. yeast expressing A-beta42, growth rescue, OD600, 48 h; response scale: 0% DMSO, 100% iron-clioquinol control. Potency, µM (top dose mostly 46.1 µM), most hits filed as activators. 410,000 tested, 0.063% active. AID 1347071; note: nearly all actives have a fitted effect of over 55% in size
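Growth rescue measured by 600 nm absorbance after 48 h yeast culture at 30 C with compound. Values normalized between DMSO and an equimolar ferric chloride plus clioquinol control.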
TDP43 rescue = rescues yeast growth from TDP-43 toxicity. 410,000 tested, 1.8% active. Potency, µM (series often up to 46.1 µM), for inactives: at the highest dose growth rescue (activation), hits mostly activators. TDP-43 expressing yeast growth rescue, BacTiter-Glo, 24 h; note: % of control where 0% means no effect; nearly all actives have a fitted effect of over 50% in size
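Readout is BacTiter-Glo luminescence of cell growth, so inhibitors register as activators. TDP-43-expressing yeast at OD600=0.02 in galactose medium, after raffinose pregrowth to mid-log, were incubated with compound for 24 hr at 30 deg C.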
* = called active by the depositor; i = inactive; ? = inconclusive; / = no result shown; [ ] = remark or other dose. Hits are enriched below; roughly 2.4% of the tested compounds scored in any of these assays. Calls come from the whole dose curve; as a rule, active = well fitted curve in the direction sought with a large enough effect; inconclusive = small, poorly fitted or top-dose-only effect, or another doubt; inactive = no such curve, though single readings can be large; an effect the other way counts as inactive or inconclusive. Potency is the fitted concentration of half-maximal effect.

SMILES	Mito fusion yeast	aSyn rescue	A-T KAP1 phos	FUS suppressor	Abeta rescue	TDP43 rescue
Nc1ncnc2c1ncn2[C@@H]1O[C@H](COP(=O)(O)OP(=O)(O)OP(=O)(O)OP(=O)(O)OC[C@@H]2O[C@H](n3cnc4c(N)ncnc43)[C@@H](O)[C@H]2O)[C@@H](O)[C@H]1O	?	7.3µM*	/	/	/	/
O=C(NCC(Cl)c1ccc2ccccc2c1)c1c(F)cccc1F (stereo not drawn)	34%	-2%	20µM*	i	i	-10%
Cc1cc(C(=O)CN2C(=O)C3CC=CCC3C2=O)c(C)n1-c1ccccc1 (stereo not drawn)	-2%	?	-7%	32µM*	i	-39%
NC(=O)c1ccc(N2CCN(c3ncc(C(F)(F)F)cc3Cl)CC2)cc1	1%	8%	35%	i	i	5%
CC(NC(=O)c1ccco1)c1cccc2ccccc12 (stereo not drawn)	3%	-1%	3%	i	i	20µM*
COC(=O)C[C@H]1C=C[C@H](NC(=O)Cc2ccccc2)[C@@H](CO)O1	/	3.5µM*	/	i	i	21%
C=C(C)Cn1c(N2CC(C)CC(C)C2)nc2c1c(=O)[nH]c(=O)n2C (stereo not drawn)	25µM*	-6%	0%	i	i	7%
O=C(Cc1cccs1)NC1CCCCN(Cc2cccc(Cl)c2)C1=O (stereo not drawn)	/	/	/	i	/	/
O=C(CSc1ncnc2nc[nH]c12)c1ccccc1	0%	-2%	/	i	i	-7%
Cc1ccc(-c2nc(S(=O)(=O)c3ccc(C)cc3)c(SCC(=O)c3ccccc3)o2)cc1	/	/	/	i	i	20%
Cc1ccnc(Nc2nc(-c3ccc(O)c(O)c3)cs2)c1	?	-14%	-6%	?	i	/
CC(C)OC(=O)c1cc(Cl)c(=O)n(Cc2ccc(Cl)cc2Cl)c1	-19%	3%	3%	i	i	25µM*
CCN(CC)C(=O)CSc1nc2ccc(NC(=O)CSc3nccn3C)cc2s1	-3%	2%	/	i	i	-7%
CC(C)(C)C(=O)O/N=C(\N)c1c(Cl)cccc1Cl	4%	3%	3%	i	i	13µM*
COc1cccc(CN2C(=O)c3ccccc3S2(=O)=O)c1	0%	?	-7%	i	i	21%
Cc1ccc(SCCNS(=O)(=O)c2ccc(F)cc2)cc1	?	17%	3%	i	i	?
CCC(C)c1ccc(NC(=S)NCc2cccs2)cc1 (stereo not drawn)	-10%	-15%	3%	i	i	17%
CCCCCCOC(=O)c1ccc(OC(=O)c2cccnc2)cc1	?	3%	6%	i	i	23%
CCOc1ccc(NC(=O)CSc2nnc3c(C)cc4ccccc4n23)cc1	/	/	/	i	i	12%
COc1ccc(-c2nc(CNS(=O)(=O)c3ccc(C)cc3)cs2)cc1	/	/	/	i	i	3%
COc1ccc(OC)c(CNC(=O)c2c(C)oc3ncn(CC(C)C)c(=O)c23)c1	/	/	/	i	i	?
COc1cccc(CNc2ccc([N+](=O)[O-])cc2Cl)c1O	?	-17%	13%	i	i	14µM*
Cc1ccccc1CN1CCCCC(NC(=O)c2ccc(N(C)C)cc2)C1=O (stereo not drawn)	/	/	/	i	/	/
COc1ccccc1N1CCN(C(=O)c2cc3c(=O)n(Cc4cccnc4)ccc3nc2C)CC1	/	/	/	i	i	18%
C#CCSc1nccc(-c2nn(-c3ccc(C)cc3)ccc2=O)n1	3%	5%	-10%	35µM*	i	-15%
SMILES	Mito fusion yeast	aSyn rescue	A-T KAP1 phos	FUS suppressor	Abeta rescue	TDP43 rescue
CN(CC#Cc1ccccc1)C(N)=NC(=O)/C=C/c1cccc(C(F)(F)F)c1	/	/	/	i	/	/
COc1ccc(S[C@]2(C(=O)N3CCOCC3)CC(=O)N(C(=O)CCc3ccccc3)[C@@H]2c2ccc(OC)cc2)cc1	/	/	/	i	/	/
CC(C)(C)c1ccc(NC(=S)NCc2cccs2)cc1	23%	-9%	1%	i	i	13µM*
COc1ccc(NC(=O)c2oc3ccc(S(=O)(=O)N(C)C4CCCCC4)cc3c2C)cc1Cl	/	/	/	i	i	0%
C=CCn1c(C)cc(C(=O)CSc2nc3ccccc3[nH]2)c1C	-5%	19%	-2%	i	i	16%
Nc1c(C(=O)NCc2ccco2)nnn1CC(=O)Nc1ccccc1	2%	-7%	/	40µM*	i	-3%
CCCCN(CC)S(=O)(=O)c1ccc(C(=O)Nc2nnc(CSC)o2)cc1	-14%	32µM*	-7%	i	i	?
COc1ccc([C@H]2CC(=O)C=C(c3ccc(Cl)cc3C)C2)cc1	?	-1%	26%	?	i	18µM*
CCCC1Nc2ccc(C(=O)O)cc2C2C=CCC12 (stereo not drawn)	3%	0%	22%	i	?	?
O=C(CSCC(=O)N1CCCCC1)Nc1nc(-c2cccs2)cs1	-6%	-1%	11%	i	i	32µM*
CCC1CCc2sc(C(=O)N(C)CC(=O)Nc3ccc(OC)cc3)cc2C1 (stereo not drawn)	19%	24%	0%	i	i	11µM*
Cc1cccc(-n2c(-c3csc(C)c3C)n[nH]c2=S)c1	18%	2%	-3%	/	?	?
COc1ccccc1C1CC(c2ccco2)=NN1c1ccccc1 (stereo not drawn)	21%	-4%	20µM*	/	i	12%
COCCNC(=O)c1ccc(CSCc2cccc(Cl)c2)o1	17%	-10%	1%	i	i	?
O=C(NC(=S)NCCc1ccccc1)c1ccccc1F	-16%	-10%	10%	i	i	11µM*
COc1ccc(-c2cc(-c3nnc4sc(Cc5cccs5)nn34)[nH]n2)cc1	/	/	/	i	/	/
Cc1ccc(CCNS(=O)(=O)c2cc(-c3cc(C)no3)ccc2C)cc1	/	/	/	i	i	22µM*
O=C(CSc1nnnn1-c1cccc(Cl)c1)Nc1ccc2c(c1)CCC2	-9%	/	-5%	/	/	/
COc1ccc(C2CC(c3cccs3)=NN2C(=O)c2ccc(Br)o2)cc1 (stereo not drawn)	18µM*	17%	-3%	i	i	-10%
COc1cccc(NC(=O)c2cnc(SCC(=O)N3CCOCC3)n(C)c2=O)c1	/	/	/	i	i	21%
